Compound activity (PubChem BioAssay)
Calb FLC: affects C. albicans growth with fluconazole | AID 1979 | hit rate 0.57% among 300,000 | C. albicans CaCi-2 (fluconazole-resistant clinical isolate) + fluconazole, Alamar Blue growth, 48 h | growth inhibition, % (test concentration not listed);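 active means growth inhibition above about 58% in most replicates, limit read from the data, passing the limit was not always enough; inconclusive means exactly half the replicates above a set limit; inactive means most replicates below a set limit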;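 further: all wells also contain fluconazole at 8 µg/ml as a sub-toxic cotreatment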
CR mimetic SO: lowers age-related superoxide in aged yeast cells; superoxide response (% of plate mean), % at 10 µM; hit rate 0.18% among 330,000; AID 2690; S. cerevisiae aged cells, superoxide DHE fluorescence; stronger effect = lower value;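 active means superoxide response under a set limit, about three screen SD below normal, cut at about 65% in these data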;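 further: yeast aged for seven days with compound at 30 °C before DHE staining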
Platelet DG rel: modulates dense granule release in human platelets; inhibition, %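 (compounds screened at 7.5 µM in platelet-rich plasma)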; hit rate 0.22% among 300,000; AID 1663; human platelet-rich plasma, SFLLRN dense granule ATP release, luminescence;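 active means mean replicate score, as percent of positive control, at or above 50; inconclusive means mean below 50 but at least one replicate at or above 50; inactive means mean and every replicate below 50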
SKKanGAS inh: SKKanGAS growth inhibition | S. pyogenes SKKanGAS, kanamycin growth, BacTiter-Glo, 6 h | inhibition, % at 7.5 µM | hit rate 1.3% among 300,000 | AID 1662;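 active means mean replicate score, as percent of positive control median, at least 50; inconclusive means mean below 50 but one replicate at or above 50; inactive means mean and every replicate below 50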;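 further: strain carries kanamycin resistance gene driven by streptokinase promoter and grows in 40 µg/ml kanamycin; loss of luminescence reflects streptokinase promoter inhibition or plain growth inhibition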
PolyA inhibitor: inhibitors of polyadenylation in S. cerevisiae | S. cerevisiae SKY197-pL101 polyadenylation reporter, beta-gal luminescence; efflux-impaired pdr1/pdr3 knockout yeast; score 100 = 6 SD above DMSO | activity score, % at 12 µM | hit rate 0.02% among 300,000 | AID 1875;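 active means lowest replicate activity score at least 50, where 100 means six control SD above control mean; inconclusive means lowest score under 50 but half or more replicates reach 50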;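 further: yeast exposed to compound for 9 h at 30 °C; higher score means more reporter readthrough which indicates perturbed polyadenylation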
Hits are given with their value; n = inactive; u = inconclusive; x = not tested or not shown. Sampled rows, rich in hits. Any-hit rate of the full collection: about 2%.

SMILES	Calb FLC	CR mimetic SO	Platelet DG rel	SKKanGAS inh	PolyA inhibitor
CCCCC(=O)N/N=C/c1c(O)n(C2CC2)c(=S)[nH]c1=O	n	n	n	n	n
CC(=O)N1N=C(c2c(O)n(C)c(=O)n(C)c2=O)CC1c1ccccc1 (stereo not given)	n	n	n	51.4	n
CCOc1cc2c(cc1OCC)-n1cccc1C(c1cccc([N+](=O)[O-])c1)NC2 (stereo not given)	n	n	n	n	n
CCC(C)OC(=O)c1c(N)n(Cc2cccs2)c2nc3ccccc3nc12 (stereo not given)	n	n	n	n	n
C[n+]1c(-c2ccccc2)c2cc(N)ccc2c2ccc(N)cc21	92.7	n	n	100.2	n
Cc1nc2ccccc2c(=O)n1-c1ccc(Br)cn1	n	n	n	n	n
c1ccc(-c2cc(-c3ccccc3)[n+](-c3ccccc3)c(-c3ccccc3)c2)cc1	u	n	n	n	n
CCOc1ccc(-c2c(C)n(-c3ccc(OCC)cc3)c3[n+]2CCCCC3)cc1	86.7	n	n	n	n
COCCNC(=O)c1c(NC(=O)c2ccco2)n(Cc2ccccc2)c2nc3ccccc3nc12	u	n	n	68.0	n
CC(C)c1ccc(-n2c(O)c(/C=N/NC(=O)c3ccncc3)c(=O)[nH]c2=O)cc1	n	n	n	n	n
COc1ccc2c3c1OC1[C@H](O)CCC4[C@@H](C2)N(C)CC[C@]314 (stereo not given in full)	x	n	x	x	x
CCCCn1c(=O)c(C(=O)NCCc2ccccc2)c(O)c2ccccc21	u	n	n	54.5	n
COc1ccc(/C=N/N=C(/N)N[N+](=O)[O-])c(OC)c1	n	n	121.2	n	n
O=C(N/N=C/c1c(O)n(CCc2ccccc2)c(=O)[nH]c1=O)c1ccccc1	n	n	n	54.9	n
O=c1[nH]c(CN2CC=C(c3ccccc3)CC2)nc2scc(-c3ccccc3)c12	n	n	n	64.2	n
COc1ccc(CCNC(=O)c2c(N)n(CCN3CCOCC3)c3nc4ccccc4nc23)cc1	n	n	n	50.5	n
[N-]=[N+]=NC1C[C@H](n2ccc(=O)[nH]c2=O)O[C@@H]1CO (stereo not given in full)	n	n	n	n	n
Nc1ncc([N+](=O)[O-])s1	x	n	x	x	x
COC(=O)C1=C(c2ccc(C(C)=O)cc2)C[C@@H]2CC[C@H]1N2C(=O)N1CCC(O)CC1	x	n	x	x	x
Cn1c(NN=O)nc2ccccc21	n	n	n	56.3	n
O=c1[nH]c(=S)n(C2CC2)c(O)c1/C=N/Nc1ccccc1	n	n	n	n	n
CCCCn1c(O)c(/C=N/NC(=O)c2ccncc2)c(=O)[nH]c1=O	n	n	n	n	n
Cc1cccc(-n2c(/C=C/c3ccc([N+](=O)[O-])o3)nc3ccccc3c2=O)c1	n	n	n	n	n
CN(C)[C@@H]1C(=O)C(C(N)=O)=C(O)[C@@]2(O)C(=O)C3=C(O)c4c(O)cccc4[C@@](C)(O)C3[C@H](O)C12 (stereo not given in full)	n	n	n	106.4	n
O=c1c2ccccc2nc(/C=C/c2ccc([N+](=O)[O-])o2)n1-c1ccc(O)cc1	98.3	x	n	n	n
SMILES	Calb FLC	CR mimetic SO	Platelet DG rel	SKKanGAS inh	PolyA inhibitor
N/C(=N\N=C/c1ccc(-c2ccc(O)c(C(=O)O)c2)o1)N[N+](=O)[O-]	n	n	n	n	n
CCCCC(=O)N/N=C/c1c(O)n(Cc2ccco2)c(=O)[nH]c1=O	n	n	n	n	n
COCCCn1c(N)c(C(=O)Nc2ccccc2)c2nc3ccccc3nc21	n	n	n	49.7	n
CCCCCn1c(=O)c(C(=O)NCc2ccncc2)c(O)c2ccccc21	84.4	n	n	78.0	n
CC1(C(=O)O)CCCC2(C)c3cc(O)ccc3CCC12 (stereo not given)	n	n	n	n	n
Cc1nc2ccc(P(=O)(O)O)cc2s1	n	n	n	n	n
CCCCCC[N+](=O)[O-]	x	n	x	x	x
O=C(N/N=C/c1c(O)n(C2CCCCC2)c(=S)[nH]c1=O)c1ccccc1	x	n	n	80.3	n
Nc1c(C(=O)OCc2ccccc2)c2nc3ccccc3nc2n1Cc1cccs1	n	n	n	56.3	n
Oc1ccc2c3c1OC1c4oc5ccccc5c4C[C@@]4(O)[C@@H](C2)N(CC2CC2)CC[C@]314 (stereo not given in full)	x	n	x	x	x
COC(=O)C1=C(c2ccc(F)cc2F)C[C@@H]2CC[C@H]1N2C(=O)NCCOc1ccccc1	x	n	x	x	x
Clc1cc(Cl)c(-c2cc(Cl)c(Cl)cc2Cl)cc1Cl	x	n	x	x	x
O=C(N/N=C/c1c(O)n(Cc2ccco2)c(=O)[nH]c1=O)c1ccccc1O	n	n	n	67.9	n
CCC(C)n1c(O)c(/C=N/NC(=O)c2ccncc2)c(=O)[nH]c1=S (stereo not given)	n	n	n	91.0	n
COc1ccc(OC)c(N=Cc2c(O)n(Cc3ccccc3)c(=S)[nH]c2=O)c1	n	n	n	50.7	n
c1ccc2c(c1)[nH]c1cnccc12	x	n	n	n	n
c1ccc(CN2CCc3nc4ccccc4cc3C2)cc1	76.4	n	n	n	n
CC/C(=C\C=C\[C@@H]1C=C[C@@H]2CCC[C@H]2[C@@H]1C(=O)c1ccc[nH]1)[C@@H]1O[C@@H]([C@@H](C)C(=O)O)CC[C@@H]1C	n	n	n	130.8	n
CCCCCc1nc2c(c(=O)c3ccccc3n2C)c(=O)n1C1CCCCCC1	n	n	n	93.9	n
CCCCCCCCCCCCCCCC[N+](C)(C)C	102.1	n	n	102.9	n
CN1CCc2cc3c(c4c2C1Cc1ccccc1-4)OCO3 (stereo not given)	92.4	n	n	n	n
Cc1nc2ccccc2c(=O)n1/N=C/c1cc(Br)cc(Br)c1O	n	n	n	98.9	n
Cc1c2ccncc2c(C)c2c1[nH]c1ccccc12	x	n	n	86.1	n
CC(C)c1ccc(-n2c(O)c(/C=N/NC(=O)c3ccccc3O)c(=O)[nH]c2=S)cc1	n	n	n	70.4	n
COc1cc(/C=C/c2nc3ccccc3c(=O)n2-c2cccc(O)c2)ccc1O	n	n	n	n	60.8
SMILES	Calb FLC	CR mimetic SO	Platelet DG rel	SKKanGAS inh	PolyA inhibitor
C=C1[C@H]2CC[C@H]3[C@]4(C)C[C@H](O[C@@H]5OC(CO)[C@@H](OSOOO)[C@H](OS(=O)(=O)O)[C@H]5OC(=O)CC(C)C)C[C@@H](C(=O)O)[C@H]4CC[C@]3(C2)[C@H]1O (stereo not given in full)	x	n	x	x	x
COC(=O)C1=C(c2ccc(C(C)=O)cc2)C[C@@H]2CC[C@H]1N2C(=O)NC(C)C	x	n	x	x	x
O=C(N/N=C/c1c(O)n(Cc2ccc(F)cc2)c(=S)[nH]c1=O)c1ccncc1	n	n	n	101.1	n
CCC(C)NC(=O)c1c(N)n(CCCOC)c2nc3ccccc3nc12 (stereo not given)	n	n	n	n	n
O=C(/C=C/c1ccc(F)cc1)NC(=S)N1C[C@H]2C[C@H](C1)c1cccc(=O)n1C2	n	n	n	n	n
O=C(N/N=C/c1c(O)n(C2CCCCC2)c(=S)[nH]c1=O)c1ccccc1O	x	n	n	55.5	n
